Data: PubChem BioAssay AID778 (Sanford-Burnham Center for Chemical Genomics, 2007)
The campaign covered roughly 96,000 compounds. About 20,000 (21%) were called active.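 Rule for the calls: active = CYP2C19 inhibition above a set limit at 5 µM in the primary screen (cut at about 50% in these data); inactive = the rest.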 A selection follows.

These molecules were tested against Cytochrome P450 2C19 (Homo sapiens) (UniProt P33261) (assay: blockers of cytochrome P450 2C19 activity – biochemical, luminescence, ADME assay, primary screen (AID 778;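 note: plate controls were negative control wells for no effect and 2.5 mM tranylcypromine positive control for full effect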)). Details: CYP2C19 Supersomes, luciferin-H EGE luminescence, 30 min; at 5 µM; active compounds read high.
Sequence of Cytochrome P450 2C19 (Homo sapiens) (P33261 whole entry, looked up): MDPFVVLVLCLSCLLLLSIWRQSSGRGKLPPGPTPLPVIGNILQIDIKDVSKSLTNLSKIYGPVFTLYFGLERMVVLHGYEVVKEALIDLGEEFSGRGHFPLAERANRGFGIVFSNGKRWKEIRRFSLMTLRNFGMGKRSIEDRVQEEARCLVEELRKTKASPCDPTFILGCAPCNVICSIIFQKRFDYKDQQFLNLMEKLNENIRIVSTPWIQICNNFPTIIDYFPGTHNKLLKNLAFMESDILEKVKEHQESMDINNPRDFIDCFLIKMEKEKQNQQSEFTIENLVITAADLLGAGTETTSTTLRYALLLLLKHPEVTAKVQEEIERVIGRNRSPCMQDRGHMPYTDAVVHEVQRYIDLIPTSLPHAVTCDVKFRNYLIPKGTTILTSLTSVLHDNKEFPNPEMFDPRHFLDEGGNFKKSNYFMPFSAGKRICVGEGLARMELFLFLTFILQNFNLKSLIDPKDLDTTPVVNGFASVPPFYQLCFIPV

inhibition, active:
O=C(Nc1ccccc1F)c1cc(S(=O)(=O)N2CCCCC2)cs1 62%
CN(C(=O)CSc1nnnn1-c1ccccc1)C1CCCCC1 71.1%
Cc1cc(N2CCN(S(=O)(=O)c3ccc(C)c(C)c3)CC2)c2ccccc2n1 95.8%
CCOc1ccc(OCC)c(-c2c(=O)n(OCc3ccc(Cl)cc3)c3ccccc3[n+]2[O-])c1 76.2%
CCN(CC(=O)Nc1ccc2c(c1)OCCO2)Cc1cc(=O)oc2cc(C)c(C)cc12 88.4%

inhibition, inactive:
CC(C)(C)NC(=O)C(c1ccncc1)N(C(=O)CNC(=O)c1ccco1)c1ccc2c(c1)OCO2 (stereo unspecified) 25.7%
O=C(C1=C(O)C(=O)N(c2ncccn2)C1c1cccs1)c1ccco1 (stereo unspecified) 1.3%
Cc1cc(NCc2ccco2)n2c(nc3ccccc32)c1C#N 0.2%
c1cnc(Nc2nc(-c3ccc4ccccc4c3)cs2)nc1 -3.4%
CCOC(=O)Cn1c(N)c(C(=O)OC)sc1=S 26.8%
COc1ccc(OC)c(NC(=O)c2cnn(-c3ccccc3Cl)c2NC(=O)c2ccco2)c1 -0.9%
COc1ccccc1OCCC(=O)OCC(=O)NC(=O)NC(C)(C)C 14.2%
CCOC(=O)C1=C(CSc2nccn2C)NC(=O)NC1c1ccc(OC)cc1 (stereo unspecified) 31.3%
CC1CCC(NC(=O)c2ccc(N3CCCC3=O)cc2)CC1 (stereo unspecified) -0.4%
c1ccc(-c2cn3c(n2)CCc2ccc4cccnc4c2-3)cc1 15.9%
COc1ccc(CC(=O)n2nc(-c3cccnc3)nc2N)cc1 22.6%
O=C(c1cc(-c2cccs2)on1)N1CCCCC1 14.3%
COc1ccc(NC(=O)NC2CC3CCCC(C2)N3Cc2ccccc2)cc1 (stereo unspecified) 0.4%
O=c1c2ccccc2nc(N/N=C/c2ccccc2)n1O -14.2%
O=C1c2ccccc2C(=O)N1c1ccccc1S(=O)C(F)(F)F (stereo unspecified) 6.6%
CCN1C(=O)C(CC(=O)Nc2cc(C)ccc2C)SC1=Nc1ccc(S(N)(=O)=O)cc1 (stereo unspecified) 17.6%
CC(=O)Nc1ccc(S(=O)(=O)Nc2cccc(NC(=O)C(C)(C)C)c2)cc1 32.2%
Cc1nnc(NC(=O)Cn2c(=O)sc3ccccc32)s1 47.6%
O=c1c([N+](=O)[O-])cc(C(F)(F)F)cn1Cc1cccc(Cl)c1 24.2%
Cc1ccc(-c2nn(-c3ccccc3)cc2/C=N/NC(=O)c2ccc3c(c2)OCO3)cc1 49.9%
OCCNc1nc2ccccc2n1-c1ncnc2sc3c(c12)CCC3 -6%
